The list is not random: actives were taken first. Their share in the collection is about 4.6%.
D1 potentiator – enhances dopamine response at the human D1 receptor; P21728; potentiation, % at 10 µM; HEK293 TREx D1 cells, calcium flux, dopamine EC20 potentiation; AID 504651; hit rate 0.036% among 360,000; in the data active = potentiation above about 30%; note: 0% is about no effect
Target sequence (P21728 whole entry, looked up): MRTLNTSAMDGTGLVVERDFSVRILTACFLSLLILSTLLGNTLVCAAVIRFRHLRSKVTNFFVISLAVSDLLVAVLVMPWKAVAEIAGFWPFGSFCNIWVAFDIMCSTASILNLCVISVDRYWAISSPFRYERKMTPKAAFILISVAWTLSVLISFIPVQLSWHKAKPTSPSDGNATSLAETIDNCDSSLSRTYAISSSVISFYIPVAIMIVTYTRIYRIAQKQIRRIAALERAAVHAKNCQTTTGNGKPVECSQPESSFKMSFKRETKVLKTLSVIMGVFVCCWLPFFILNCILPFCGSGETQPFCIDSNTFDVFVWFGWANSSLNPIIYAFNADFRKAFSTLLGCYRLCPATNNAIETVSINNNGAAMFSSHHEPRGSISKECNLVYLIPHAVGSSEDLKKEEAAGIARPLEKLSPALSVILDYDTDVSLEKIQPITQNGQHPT
D1 ag – activates the human D1 dopamine receptor; P21728; HEK293 T-REx D1 cells, calcium flux, agonist mode; activation, % at 2 µM; hit rate 1% among 360,000; AID 504660; note: 0% is about no effect
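Agonism was scored from calcium flux recorded over 180 s (1 read/s) after pintool compound addition, following a 10-cycle baseline. Cells were inducible force-coupled HEK293 TREx D1, plated overnight at 30 C and loaded with no-wash calcium dye.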
TRHR enhancer – allosteric enhancers of human TRH receptor | enhancement, % at 2 µM | P34981 | AID 493056 | TRHR cells, fluo-8 calcium fluorescence, EC20 TRH enhancement | hit rate 0.66% among 360,000; in the data active = enhancement above about 30%; note: 0% is about no effect
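Enhancer read-out: after compound pinning and an initial kinetic agonist-mode read, an EC20 of TRH (10 nM final) was injected and fluo-8 calcium signal (Ex 480/Em 530) followed at 1 s/cycle for 100 cycles in TRHR-expressing cells.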
TRHR ag – agonists of human TRH receptor | AID 493084 | TRHR cells, calcium flux fluo-8, FDSS agonist mode | activation, % at 2 µM | hit rate 0.18% among 360,000 | P34981; note: 0% is about no effect
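Steps: seed TRHR cells overnight; add fluo-8 no-wash Ca dye, RT 30 min–1.5 h; record 10 s baseline; pin-transfer compounds; monitor fluorescence 1 cycle/s for the agonist window. Calcium increases flag candidate agonists.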
D1 antag – human D1 dopamine receptor antagonism; HEK293 TREx D1 cells, calcium flux, dopamine EC80; hits give low values; hit rate 3.2% among 360,000; P21728; activity change, negative = inhibition, % at 10 µM; in the data active = activity change below about -30%; note: % is set by controls: 0 for no effect and ±100 for the full control effect
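Antagonism measured as reduced calcium response to an EC80 dopamine addition following 180 s compound pre-read; cells were inducible HEK293 Trex D1 plated overnight at 30 C, read kinetically at 1 cycle/sec.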
* hit, by the source's call; . = not tested or not shown; ! = a repeat was not active. Cut-off read from the data, not from the text of the source, unless noted: active = activation above about 30%; inactive = the rest.

SMILES	D1 potentiator	D1 ag	TRHR enhancer	TRHR ag	D1 antag
COc1ccc(C(OCC(O)CNCCc2ccccc2)c2ccc(OC)cc2)cc1 (stereo unspecified)	-10	96*	9	5	-30*
O=C(COC(=O)Cc1ccc(Cl)cc1)NCc1ccc2c(c1)OCO2	-7	10	-12	0	-4
Brc1cccc(CNCCSc2nnnn2-c2ccccc2)c1	5	5	-3	-2	7
Cc1ccc(C(=O)N/N=C/C=C/c2ccccc2)cc1	-1	8	-2	1	-36*
O=C(NC1CCCCC1)c1ccc(CS(=O)Cc2ccccc2Cl)o1 (stereo unspecified)	-2	-1	-3	0	-64*
COc1ccc(S(=O)(=O)NCc2cccs2)cc1	-3	3	-5	-2	-32*
CCOc1ccc(Cn2nnc(C(=O)NCCc3ccccc3)c2N)cc1	.	6	1	0	-10
COc1cccc(-n2ccnc2SCC(=O)Nc2ccccc2F)c1	-5	3	-3	-3	-37*
Cc1ccc(C(=O)N(CC(=O)NC2CCCC2)c2ccc3c(c2)OCCO3)s1	-7	0	-6	-1	-55*
Cc1ccc(NC(=O)COC(=O)c2ccc(CN3CCCC3=O)cc2)c(Cl)c1	.	13	-2	0	-44*
CCC(CC)C(=O)Nc1nnc(S(=O)(=O)N(C)c2cc(C)cc(C)c2)s1	-3	9	8	1	-2
COc1ccc(S(=O)(=O)N(C)c2ccc(C(=O)Nc3cccnc3)cc2)cc1OC	-5	0	-4	-1	-7
O=C(NC1CC(=O)N(c2ccc3c(c2)OCCO3)C1)c1c(F)cccc1Cl (stereo unspecified)	0	-1	8	-1	0
CNC(=S)N(CCO)Cc1cc2cc3c(cc2[nH]c1=O)OCO3	-2	2	6	1	-17
CCSC1=N/C(=C\c2cccnc2)C(=O)N1c1ccccc1	-18	1	8	0	-68*
CN(C)CCNC(=O)CN1C(=O)CCn2nc(-c3cn(C)c4ccccc34)cc21	-3	0	-3	0	-5
Cc1ncc(CN2CCCC(C(=O)Nc3ccc(-c4cccc(F)c4)cc3)C2)n1C (stereo unspecified)	-13	16	0	1	-32*
O=C(O)Cc1nnc(-c2cc3ccccc3[nH]2)s1	9	0	1	1	-37*
COc1ccc(N2CCN(C(CNC(=O)C(C)C)c3ccc4c(c3)OCO4)CC2)cc1 (stereo unspecified)	2	4	6	1	9
CCOC(=O)/C(=C/C=C1\Sc2ccccc2N1CC)C(C)=O	0	219*	22	80*	2
Cc1c(Cl)cccc1Nc1nc(N)nc(CSc2nc3ccccc3s2)n1	-2	4	0	1	-44*!
Clc1ccccc1OCc1nnc(-c2ccccc2Br)o1	-2	3	-8	0	-4
CCOC(=O)C1CCCN(S(=O)(=O)c2ccc3c(c2)CCN3C(=O)CC)C1 (stereo unspecified)	-2	11	-8	0	-6
Cc1cccc(NC(=O)NC2CCCCCCC2)c1	-6	12	3	1	-34*
CCOCCCNC(=O)C1CCN(c2nc3ccc(C)cc3[nH]2)CC1	4	0	4	0	-46*
SMILES	D1 potentiator	D1 ag	TRHR enhancer	TRHR ag	D1 antag
CC(C)C[C@H](N)c1nnc(SCc2ccc(Cl)cc2Cl)o1	0	27	30	-2	-11
O=c1[nH]c(CN2CCN(c3ccc(F)cc3)CC2)nc2ccccc12	-5	-1	34*	0	-3
Cn1ccc2cc(-c3ccc4ncnc(NCc5cccnc5)c4c3)ccc21	0	2	-5	-1	4
Cc1cnc(NC(=O)CSc2ncc(-c3ccccc3)n2Cc2ccco2)s1	-9	79*	1	5	-32*
CC(=O)c1cccc(NC(=O)c2ccc3nc(C(C)C)oc3c2)c1	0	2	2	1	13
CCN(Cc1ccccc1)Cc1nnnn1Cc1ccccc1	2	3	0	0	-73*

Bioassay records deposited in PubChem BioAssay by National Center for Advancing Translational Sciences (NCATS).
